The results in this text go back to PubChem BioAssay.

Experiment [1] is described as follows: small molecules captured by biotinylated probe aFSTL3 – biochemical, small-molecule microarray, fluorescence 635/667, stem cell growth factor project, primary screen (AID 1064).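 Further: measures binding of the biotinylated anti-FSTL3 antibody to printed compounds.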 Conditions: higher = more signal.
Experiment [2] is described as follows: binders from COS7 lysate, DM2A8 probe, primary screen, torsin A project, cell lysate, small-molecule microarray, fluorescence 635/667 (AID 1065). Conditions: higher = more signal, COS7 lysate expressing mutant human TOR1A.
Experiment [3] can be described thus: small molecules captured by biotinylated probe aFGF2 – biochemical, small-molecule microarray, fluorescence 635/667, stem cell growth factor project, primary screen (AID 1067).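 Further: measures binding of biotinylated aFGF2 protein to printed compounds on slides; z-score merges feature fluorescence and signal-to-noise across triplicate slides.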 Conditions: higher = more signal.
A short description of experiment [4]: small molecules captured by biotinylated probe aFGF10 – biochemical, small-molecule microarray, fluorescence 635/667, stem cell growth factor project, primary screen (AID 1071).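 Further: score merges 667 nm spot intensity and signal to noise from triplicate slides.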 Conditions: higher = more signal.
Experiment [5] has as its target Neurogenic locus notch homolog protein 2 (Homo sapiens) (UniProt Q04721). In words: small molecules binding Notch2 protein – biochemical, small-molecule microarray, 635 nm fluorescence, stem cell growth factors, primary screen (AID 1073). Conditions: higher = more signal.
Experiment [6] deals with Pro-neuregulin-1, membrane-bound isoform (Homo sapiens) (UniProt Q02297). In words: small molecules binding neuregulin-1 protein – biochemical, small-molecule microarray, fluorescence 635/667, psychiatric disease protein project, primary screen (AID 1075).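 Further: score combines 667 nm spot fluorescence with signal to noise.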 The conditions noted are these: NRG1 binding, 635 nm fluorescence, higher = more signal.
Experiment [7] deals with Neuregulin-1 EGF-like domain. In words: small molecules binding NRG1 EGF domain – biochemical, small-molecule microarray, 635 nm fluorescence, primary screen (AID 1081).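 Further: binding of the protein to compounds printed on small-molecule microarray slides.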 Conditions: higher = more signal.
A short description of experiment [8]: FRG1 expression reporter modulators in myotubes – cell-based, C2C12 myotubes, firefly/Renilla luciferase, luminescence, FRG1 inhibition for FSHD, primary screen (AID 1084). The conditions noted are these: FRG1 promoter luciferase, higher = more signal, called active from +8 up or from −8 down.
The nature of experiment [9]: small molecules captured by biotinylated probe aFST – biochemical, small-molecule microarray, fluorescence 635/667, stem cell growth factor project, primary screen (AID 1086).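 Further: score merges 667 nm fluorescence with signal-to-noise of each printed compound spot.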 The conditions noted are these: higher = more signal.
Experiment [10] can be described thus: binders of probe aHhip on microarray, primary screen, stem cell growth factor project, biochemical, small-molecule microarray, fluorescence 635/667 (AID 1087).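 Further: score merges spot fluorescence at 667nm with spot signal to noise ratio.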 The conditions noted are these: higher = more signal.
The test system of experiment [11] is PRMT1 (protein arginine N-methyltransferase 1). The experiment can be described thus: small molecules binding arginine methyltransferase PRMT1 – biochemical, small-molecule microarray, 635 nm fluorescence, primary screen (AID 1088).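 Further: binding of Prmt1 protein to compounds spotted on small-molecule microarray slides.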 Conditions: higher = more signal.
Experiment [12] is described as follows: growth effects on S. cerevisiae YJM789 – YJM789 clinical isolate, OD600, 24 h, basal, primary screen (AID 1089).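 Further: growth of clinical yeast isolate S. cerevisiae YJM 789 seeded 1000 cells per well; test concentration not given here.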 Conditions: higher = more signal, called active from +8 up or from −8 down.
Experiment [13] can be described thus: S. pombe growth modifiers, basal conditions – strain 972, OD600, 24 h, no modulator, primary screen (AID 1090).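 Further: basal condition with compound alone and no growth modifier present; test concentration not given here.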 Conditions: S. pombe 972 growth, higher = more signal, called active from +8 up or from −8 down.
The nature of experiment [14]: budding yeast growth modifiers under rapamycin – strain BY4716, OD600, 96 h, primary screen (AID 1091). Further: test concentration not given here. The conditions noted are these: S. cerevisiae BY4716 + rapamycin, higher = more signal, called active from +8 up or from −8 down.
Experiment [15] deals with Torsin-1A-interacting protein 2 (Homo sapiens) (UniProt Q8NFQ8). In words: small molecules binding lysate-expressed LULL1 – cell lysate, human LULL1 lysate, 635/667 nm fluorescence, primary screen (AID 1092).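 Further: score merges per-feature 667 nm fluorescence with signal-to-noise.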 Conditions: small-molecule microarray, hLULL1 lysate binding, 635 nm fluorescence; higher = more signal.
The nature of experiment [16]: optical density change of DRC41 E. coli – strain DRC41, OD650, 24 h, E. coli filamentation project, primary screen (AID 1093).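 Further: MC1000 strain lacking acrAB efflux and sulA so SOS filamentation is blocked; test concentration not given here.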 Conditions: E. coli DRC41 growth, higher = more signal, called active from +8 up or from −8 down.
Experiment [17] is described as follows: probe aLefty2 binding to arrayed compounds – biochemical, biotinylated probe, 635/667 nm fluorescence, primary screen (AID 1094).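 Further: score merges spot fluorescence near 667 nm with spot signal-to-noise ratio.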 The conditions noted are these: small-molecule microarray, higher = more signal.
Experiment [18] concerns Noggin (protein binding on small-molecule microarray). The experiment can be described thus: small molecules binding Noggin protein – biochemical, 635/667 nm fluorescence, primary screen (AID 1095).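 Further: score merges 667 nm feature fluorescence with signal to noise over triplicate slides.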 The conditions noted are these: 635 nm fluorescence, higher = more signal.
The target of experiment [19] is Neurogenic locus notch homolog protein 3 (Homo sapiens) (UniProt Q9UM47). The experiment can be described thus: small molecules binding NOTCH3 protein – biochemical, 635/667 nm fluorescence, primary screen (AID 1096). The conditions noted are these: small-molecule microarray, 635 nm fluorescence, higher = more signal.
Experiment [20] in a line: probe aEGFR binding to arrayed compounds – biochemical, biotinylated probe, 635/667 nm fluorescence, primary screen (AID 1097).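 Further: probe is a biotinylated anti-EGFR antibody binding compounds printed on slides; score combines fluorescence near 667 nm and signal to noise of each spot.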 Conditions: small-molecule microarray, higher = more signal.

SMILES strings stand for the structures. The source made the active and inactive calls.

Chain of Torsin-1A-interacting protein 2 (Homo sapiens) (Q8NFQ8 whole entry, looked up): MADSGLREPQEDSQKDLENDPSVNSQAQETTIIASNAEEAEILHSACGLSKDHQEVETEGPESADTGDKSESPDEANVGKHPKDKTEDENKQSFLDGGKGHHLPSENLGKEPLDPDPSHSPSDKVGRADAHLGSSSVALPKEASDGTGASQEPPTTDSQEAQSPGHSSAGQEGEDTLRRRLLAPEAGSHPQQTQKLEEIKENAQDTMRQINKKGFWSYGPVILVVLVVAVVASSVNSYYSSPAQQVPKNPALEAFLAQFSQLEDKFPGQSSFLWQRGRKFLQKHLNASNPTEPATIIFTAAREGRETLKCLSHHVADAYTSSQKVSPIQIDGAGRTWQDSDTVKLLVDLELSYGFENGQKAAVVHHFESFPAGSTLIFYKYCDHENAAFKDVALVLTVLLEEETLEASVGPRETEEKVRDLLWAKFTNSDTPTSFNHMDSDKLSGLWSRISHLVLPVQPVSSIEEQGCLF
Chain of Pro-neuregulin-1, membrane-bound isoform (Homo sapiens) (Q02297 whole entry, looked up, the tested form may be a part, canonical isoform): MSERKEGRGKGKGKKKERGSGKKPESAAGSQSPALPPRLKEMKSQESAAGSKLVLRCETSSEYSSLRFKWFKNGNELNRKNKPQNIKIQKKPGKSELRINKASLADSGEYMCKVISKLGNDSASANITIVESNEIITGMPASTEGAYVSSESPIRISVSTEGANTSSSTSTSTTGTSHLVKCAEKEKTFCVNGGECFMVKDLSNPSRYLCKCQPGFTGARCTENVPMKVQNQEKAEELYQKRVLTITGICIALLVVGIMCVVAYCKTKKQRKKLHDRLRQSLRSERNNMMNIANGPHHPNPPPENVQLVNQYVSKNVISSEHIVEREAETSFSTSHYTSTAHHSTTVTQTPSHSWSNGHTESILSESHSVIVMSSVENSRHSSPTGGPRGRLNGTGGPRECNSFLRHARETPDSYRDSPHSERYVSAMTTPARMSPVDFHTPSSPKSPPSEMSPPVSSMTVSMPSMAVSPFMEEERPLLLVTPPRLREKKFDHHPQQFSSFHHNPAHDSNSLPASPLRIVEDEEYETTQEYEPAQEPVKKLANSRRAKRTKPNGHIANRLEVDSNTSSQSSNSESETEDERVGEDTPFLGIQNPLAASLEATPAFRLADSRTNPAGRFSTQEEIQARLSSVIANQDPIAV
Chain of Neurogenic locus notch homolog protein 2 (Homo sapiens) (Q04721 whole entry, looked up, canonical isoform): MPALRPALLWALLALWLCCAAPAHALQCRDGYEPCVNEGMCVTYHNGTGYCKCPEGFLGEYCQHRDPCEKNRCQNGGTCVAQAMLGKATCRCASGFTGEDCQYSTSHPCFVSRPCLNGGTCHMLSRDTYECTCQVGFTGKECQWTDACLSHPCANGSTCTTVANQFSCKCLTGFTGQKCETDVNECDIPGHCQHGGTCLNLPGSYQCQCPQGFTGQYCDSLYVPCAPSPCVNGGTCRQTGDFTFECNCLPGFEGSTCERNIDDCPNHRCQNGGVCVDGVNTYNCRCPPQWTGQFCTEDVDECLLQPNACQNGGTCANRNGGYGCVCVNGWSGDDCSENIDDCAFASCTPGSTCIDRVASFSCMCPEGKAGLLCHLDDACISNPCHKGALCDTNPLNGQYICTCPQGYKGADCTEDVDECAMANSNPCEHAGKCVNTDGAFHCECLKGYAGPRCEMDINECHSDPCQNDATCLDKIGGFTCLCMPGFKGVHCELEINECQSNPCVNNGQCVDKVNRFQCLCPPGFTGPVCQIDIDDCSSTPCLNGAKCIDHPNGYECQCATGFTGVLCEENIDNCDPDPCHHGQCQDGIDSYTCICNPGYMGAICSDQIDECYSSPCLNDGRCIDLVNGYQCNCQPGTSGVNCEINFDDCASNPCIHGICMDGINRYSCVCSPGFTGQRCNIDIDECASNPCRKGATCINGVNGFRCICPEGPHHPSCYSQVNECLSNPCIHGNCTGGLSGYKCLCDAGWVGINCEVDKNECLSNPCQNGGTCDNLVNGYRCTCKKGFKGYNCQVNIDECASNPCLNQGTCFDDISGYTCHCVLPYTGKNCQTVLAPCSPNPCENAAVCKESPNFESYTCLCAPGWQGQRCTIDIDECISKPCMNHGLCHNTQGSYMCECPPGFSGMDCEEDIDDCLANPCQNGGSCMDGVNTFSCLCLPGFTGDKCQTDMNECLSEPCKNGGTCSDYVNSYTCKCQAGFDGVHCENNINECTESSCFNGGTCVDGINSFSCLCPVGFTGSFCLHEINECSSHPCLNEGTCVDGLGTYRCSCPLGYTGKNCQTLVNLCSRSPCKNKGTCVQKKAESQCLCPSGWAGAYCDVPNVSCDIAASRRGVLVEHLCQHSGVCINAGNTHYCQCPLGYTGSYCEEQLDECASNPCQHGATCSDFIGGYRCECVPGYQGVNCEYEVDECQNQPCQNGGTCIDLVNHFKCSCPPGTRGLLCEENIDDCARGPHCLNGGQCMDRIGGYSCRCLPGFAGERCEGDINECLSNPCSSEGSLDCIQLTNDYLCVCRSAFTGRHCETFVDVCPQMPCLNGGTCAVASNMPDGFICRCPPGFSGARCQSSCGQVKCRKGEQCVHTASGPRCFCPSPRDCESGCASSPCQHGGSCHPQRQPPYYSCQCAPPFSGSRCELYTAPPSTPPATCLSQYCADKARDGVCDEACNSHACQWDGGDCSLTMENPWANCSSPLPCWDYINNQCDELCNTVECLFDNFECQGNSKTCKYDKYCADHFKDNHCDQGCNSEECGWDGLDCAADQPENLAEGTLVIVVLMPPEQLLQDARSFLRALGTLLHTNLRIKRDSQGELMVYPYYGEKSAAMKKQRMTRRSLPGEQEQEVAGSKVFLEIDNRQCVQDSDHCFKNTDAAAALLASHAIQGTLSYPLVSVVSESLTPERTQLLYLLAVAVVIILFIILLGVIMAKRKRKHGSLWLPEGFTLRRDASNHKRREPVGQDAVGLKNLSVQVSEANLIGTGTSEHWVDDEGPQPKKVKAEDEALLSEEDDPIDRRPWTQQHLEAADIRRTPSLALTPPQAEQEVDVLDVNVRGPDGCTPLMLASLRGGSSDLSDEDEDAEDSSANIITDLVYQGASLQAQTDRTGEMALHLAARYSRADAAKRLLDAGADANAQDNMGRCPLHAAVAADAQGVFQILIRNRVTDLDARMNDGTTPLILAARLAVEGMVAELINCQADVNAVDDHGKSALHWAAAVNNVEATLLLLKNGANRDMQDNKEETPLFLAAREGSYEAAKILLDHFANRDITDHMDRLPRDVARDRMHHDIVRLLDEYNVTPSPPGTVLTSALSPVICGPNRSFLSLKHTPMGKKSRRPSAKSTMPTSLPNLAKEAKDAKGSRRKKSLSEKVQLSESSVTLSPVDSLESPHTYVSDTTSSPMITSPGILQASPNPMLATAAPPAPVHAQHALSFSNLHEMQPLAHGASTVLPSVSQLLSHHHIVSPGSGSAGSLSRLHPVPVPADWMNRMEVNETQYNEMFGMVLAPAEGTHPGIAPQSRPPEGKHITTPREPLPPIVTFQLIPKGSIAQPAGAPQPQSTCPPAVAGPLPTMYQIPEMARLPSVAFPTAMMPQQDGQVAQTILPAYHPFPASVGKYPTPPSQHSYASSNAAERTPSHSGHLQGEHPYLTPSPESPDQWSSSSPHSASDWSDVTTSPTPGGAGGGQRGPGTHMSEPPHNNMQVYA

As to `CC(=O)N1Cc2ccccc2C[C@@]2(N=C(c3ccc(OCCCO)cc3)O[C@H]2c2ccccc2)C1=O`, the composite z-score stood at 0.136 in experiment [1]; 0.0287 in experiment [2]; 0.0933 in experiment [3]; 0.145 in experiment [4]; 1.09 in [5]; 1.54 in experiment [6]. In addition, the composite z-score was 1.31 in experiment [7]; 1.55 in experiment [9]; -0.393 in experiment [10]; 1.53 in experiment [11]; 3.32 in experiment [15]; 0.215 in experiment [17]. The composite z-score in experiment [18] was 1.47; in experiment [19], 1.11; in experiment [20], 0.107. Also, the z-score in experiment [8] is -3.53 (inactive); in [12], -3.56 (inactive); in [13] it was -3.68 (inactive); in experiment [14], 17.1 (active); in experiment [16], 1.5 (inactive).

For the compound `COc1ccc(C(=O)Nc2cccc(CN3C(=O)[C@@]4(O[C@@H](CC(=O)N5Cc6ccccc6C[C@H]5CO)[C@H]([Si](C)(C)c5ccc(OC)cc5)[C@H]4C)c4ccccc43)c2)cc1`, the composite z-score in [1] is 0.0279; in experiment [2], 1.09; in experiment [3] it was -0.0924; in experiment [4], 0.505; in [5], 0.493; in experiment [6], 0.598. Moreover, the composite z-score was 1.25 in experiment [7]; 0.349 in experiment [9]; -0.0994 in experiment [10]; 1.55 in experiment [11]; 1.71 in experiment [15]; 0.0327 in experiment [17]. Besides, the results for the composite z-score in experiment [18], in experiment [19] and in experiment [20] were 1.25, 0.893 and 0.0276, respectively. Besides, the z-score in experiment [8] is -2.95 (inactive); in [12], -1.26 (inactive); in [13] it was 0.166 (inactive); in [14], 1.22 (inactive); in experiment [16] it was -0.209 (inactive).

Regarding `CC(=O)NCCCC[C@@H]1NC(=O)[C@@H]2C[C@H](C(=O)NCCCCCC[N+](C)(C)C)[C@H](c3cccc(OCCO)c3)N2C1=O`, the composite z-score in experiment [1] was -0.0722; in [2], 1.23; in experiment [3] it was -0.0098; in [4] it was 0.498; in [5], 0.0496; in [6] it was 1.52. Moreover, the composite z-score in experiment [7] is 1.35; in experiment [9] it was 0.715; in [10] it was -0.0296; in [11], 1.54; in experiment [15], 2.46; in experiment [17], 0.0283. The composite z-score in experiment [18] was 1.03; in [19] it was 1.02; in [20] it was -0.115. Moreover, the z-score in experiment [8] is 3.12 (inactive); in [12] it was 0.801 (inactive); in experiment [13] it was 0.385 (inactive); in [14], 1.1 (inactive); in experiment [16] it was -0.104 (inactive).

Turning to `C=C[C@H](C)[C@H](OC(=O)Nc1ccc(OC)cc1)c1ccc(O)c2ccccc12`, the composite z-score in experiment [1] is 0.436; in experiment [2], -0.0826; in experiment [3], -0.121; in experiment [4] it was -0.148; in experiment [5] it was -0.714; in experiment [6] it was -0.322. For the same compound, the composite z-score is 0.957 in [7]; -0.304 in [9]; -0.124 in [10]; -0.0544 in [11]; 0.645 in experiment [15]; -0.151 in experiment [17]. For the same compound, the composite z-score in experiment [18] was 0.585; in experiment [19] it was 0.0103; in experiment [20] it was -0.222. The z-score was 3.63 (inactive) in [8]; -25.3 (active) in [12]; -20.9 (active) in experiment [13]; -3.05 (inactive) in [14]; 0.355 (inactive) in [16].

Consider `COc1ccc([Si](C)(C)[C@@H]2[C@@H](CCO)O[C@]3(C(=O)N(Cc4cccc(N(C=O)c5ccccc5)c4)c4ccccc43)[C@H]2C)cc1`, for which the composite z-score was 0.318 in experiment [1]; 0.526 in experiment [2]; -0.0784 in [3]; -0.126 in experiment [4]; 0.199 in experiment [5]; 0.835 in experiment [6]. The composite z-score in experiment [7] was 0.787; in experiment [9] it was 0.316; in [10], 0.0524; in experiment [11], 1.12; in experiment [15] it was 0.745; in experiment [17], -0.0719. Moreover, the values for the composite z-score in [18], in [19] and in experiment [20] were 0.145, 0.258 and -0.201, respectively. Besides, the z-score in [8] is -0.198 (inactive); in experiment [12], 1.35 (inactive); in [13] it was 0.946 (inactive); in experiment [14], 9.98 (active); in [16], 1.03 (inactive).
